Test results taken from PMC7862700, “An all-to-all approach to the identification of sequence-specific readers for epigenetic DNA modifications on cytosine”.

Legend:
Test in all cases: DAPPL (digital affinity profiling via proximity ligation, sequencing); 10 mM Tris-HCl pH 7.5, 50 mM NaCl, 1 mM DTT, 4% glycerol, room temperature, 30 min; GST-TFs on glutathione beads, 16-mer random dsDNA library, 0.1% formaldehyde crosslink after washing; high values mean tight binding
Details in all cases: protein: recombinant; tags: N-terminal GST; dsDNA, one strand shown
FLI1 = biological target: T1, FLI1 (Homo sapiens, UniProt Q01543 1-452)
T1 sequence: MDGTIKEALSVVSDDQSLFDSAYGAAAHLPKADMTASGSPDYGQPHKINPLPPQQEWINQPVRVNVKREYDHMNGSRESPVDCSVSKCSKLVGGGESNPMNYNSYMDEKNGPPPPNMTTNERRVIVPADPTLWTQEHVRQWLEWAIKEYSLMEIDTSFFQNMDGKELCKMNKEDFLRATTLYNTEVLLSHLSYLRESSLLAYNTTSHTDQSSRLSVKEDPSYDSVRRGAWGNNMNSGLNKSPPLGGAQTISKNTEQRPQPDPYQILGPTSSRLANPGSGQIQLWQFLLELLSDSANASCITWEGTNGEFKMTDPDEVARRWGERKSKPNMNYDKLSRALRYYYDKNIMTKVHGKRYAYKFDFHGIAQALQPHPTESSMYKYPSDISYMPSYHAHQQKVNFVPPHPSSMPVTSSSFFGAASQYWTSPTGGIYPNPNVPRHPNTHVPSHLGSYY
Method in brief: (§1)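 Pools were built from human transcription factors expressed in yeast as GST fusions, captured on glutathione beads and DNA-barcoded, along with a tag-only sample. Incubation with 200 nmole of a 16-mer random double-stranded DNA library lasted 30 min at room temperature in Tris/NaCl/DTT/glycerol buffer, and was followed by washing, 0.1% formaldehyde crosslinking, proximity ligation, PCR amplification and Illumina NextSeq500 sequencing. Binding signal is the quotient of each hexamer's read frequency for a factor and its frequency for the tag-only sample.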

ELK1 = biological target: T2, ELK1 (Homo sapiens, UniProt P19419 1-428)
T2 sequence: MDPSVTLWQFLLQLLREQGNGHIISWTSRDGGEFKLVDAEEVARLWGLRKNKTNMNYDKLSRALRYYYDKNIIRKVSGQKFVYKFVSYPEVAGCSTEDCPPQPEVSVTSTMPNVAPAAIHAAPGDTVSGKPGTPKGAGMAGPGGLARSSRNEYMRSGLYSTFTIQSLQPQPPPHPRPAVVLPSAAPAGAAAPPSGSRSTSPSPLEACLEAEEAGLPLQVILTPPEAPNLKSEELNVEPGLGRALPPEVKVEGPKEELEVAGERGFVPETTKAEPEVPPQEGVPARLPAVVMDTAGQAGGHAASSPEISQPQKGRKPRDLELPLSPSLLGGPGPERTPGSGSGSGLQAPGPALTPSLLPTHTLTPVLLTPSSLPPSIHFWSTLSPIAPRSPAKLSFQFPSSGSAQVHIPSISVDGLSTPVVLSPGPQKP
Method in brief: as §1

GABPA = biological target: T3, GABPA (Homo sapiens, UniProt Q06546 1-454)
T3 sequence: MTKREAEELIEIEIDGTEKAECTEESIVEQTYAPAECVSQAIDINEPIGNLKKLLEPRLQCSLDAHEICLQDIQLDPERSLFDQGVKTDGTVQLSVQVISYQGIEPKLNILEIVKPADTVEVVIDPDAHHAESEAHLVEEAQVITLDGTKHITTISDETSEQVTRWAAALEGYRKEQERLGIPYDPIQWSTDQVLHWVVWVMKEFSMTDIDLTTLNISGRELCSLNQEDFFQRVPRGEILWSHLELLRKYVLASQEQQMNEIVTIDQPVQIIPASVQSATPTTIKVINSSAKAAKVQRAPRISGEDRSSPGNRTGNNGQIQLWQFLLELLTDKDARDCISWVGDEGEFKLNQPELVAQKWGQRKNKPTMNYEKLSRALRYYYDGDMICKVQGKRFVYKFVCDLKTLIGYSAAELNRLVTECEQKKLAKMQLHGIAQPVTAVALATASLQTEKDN
Method in brief: as §1

ERG = biological target: T4, ERG (Homo sapiens, UniProt P11308 1-479)
T4 sequence: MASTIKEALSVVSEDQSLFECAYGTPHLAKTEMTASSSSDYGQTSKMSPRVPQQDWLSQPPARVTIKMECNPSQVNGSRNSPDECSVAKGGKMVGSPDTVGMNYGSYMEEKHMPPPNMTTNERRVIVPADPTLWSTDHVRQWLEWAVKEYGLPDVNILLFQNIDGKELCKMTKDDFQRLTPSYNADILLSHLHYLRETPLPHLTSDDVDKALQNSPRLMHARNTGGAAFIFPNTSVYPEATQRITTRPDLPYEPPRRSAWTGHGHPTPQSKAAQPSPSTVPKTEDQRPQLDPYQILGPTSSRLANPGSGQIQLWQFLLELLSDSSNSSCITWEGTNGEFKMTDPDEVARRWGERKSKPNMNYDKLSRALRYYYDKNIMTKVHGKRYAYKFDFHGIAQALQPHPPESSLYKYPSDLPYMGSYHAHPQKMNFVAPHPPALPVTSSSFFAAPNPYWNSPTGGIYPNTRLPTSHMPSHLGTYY
Method in brief: as §1

ELF1 = ELF1 (Homo sapiens, UniProt P32519 1-619)
Method in brief: as §1

EHF = biological target: T5, EHF (Homo sapiens, UniProt Q9NZC4 1-300)
T5 sequence: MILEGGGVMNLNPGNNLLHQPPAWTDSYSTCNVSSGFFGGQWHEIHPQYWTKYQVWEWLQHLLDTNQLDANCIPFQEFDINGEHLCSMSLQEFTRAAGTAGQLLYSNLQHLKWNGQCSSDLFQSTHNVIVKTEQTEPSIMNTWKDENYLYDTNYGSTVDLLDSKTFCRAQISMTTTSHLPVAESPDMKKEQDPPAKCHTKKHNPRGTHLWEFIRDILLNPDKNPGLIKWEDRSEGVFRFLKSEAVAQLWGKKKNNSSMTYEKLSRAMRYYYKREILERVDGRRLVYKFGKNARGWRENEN
Method in brief: as §1

SPI1 = SPI1 (Homo sapiens, UniProt P17947 1-270)
Method in brief: as §1

SPIB = SPIB (Homo sapiens, UniProt Q01892 1-262)
Method in brief: as §1

FEV = biological target: T6, FEV (Homo sapiens, UniProt Q99581 1-238)
T6 sequence: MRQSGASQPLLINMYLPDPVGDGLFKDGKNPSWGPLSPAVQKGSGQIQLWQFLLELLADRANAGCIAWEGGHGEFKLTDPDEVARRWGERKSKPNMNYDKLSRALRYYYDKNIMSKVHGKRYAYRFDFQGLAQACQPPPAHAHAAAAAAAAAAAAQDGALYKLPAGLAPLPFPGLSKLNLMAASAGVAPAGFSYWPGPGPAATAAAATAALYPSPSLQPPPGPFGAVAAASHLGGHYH
Method in brief: as §1

ETV5 = ETV5 (Homo sapiens, UniProt P41161 1-510)
Method in brief: as §1

ELF4 = ELF4 (Homo sapiens, UniProt Q99607 1-663)
Method in brief: as §1

ETV2 = biological target: T7, ETV2 (Homo sapiens, UniProt O00321 1-342)
T7 sequence: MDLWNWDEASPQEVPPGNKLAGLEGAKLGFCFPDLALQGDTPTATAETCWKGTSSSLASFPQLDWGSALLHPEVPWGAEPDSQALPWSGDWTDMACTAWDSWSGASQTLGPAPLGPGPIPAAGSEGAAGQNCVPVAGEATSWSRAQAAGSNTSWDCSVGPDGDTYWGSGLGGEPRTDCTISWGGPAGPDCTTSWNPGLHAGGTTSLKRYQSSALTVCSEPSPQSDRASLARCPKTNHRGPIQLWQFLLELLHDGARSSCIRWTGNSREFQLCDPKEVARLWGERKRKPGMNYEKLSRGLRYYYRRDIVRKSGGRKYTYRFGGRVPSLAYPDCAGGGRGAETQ
Method in brief: as §1

ELF3 = biological target: T8, ELF3 (Homo sapiens, UniProt P78545 1-371)
T8 sequence: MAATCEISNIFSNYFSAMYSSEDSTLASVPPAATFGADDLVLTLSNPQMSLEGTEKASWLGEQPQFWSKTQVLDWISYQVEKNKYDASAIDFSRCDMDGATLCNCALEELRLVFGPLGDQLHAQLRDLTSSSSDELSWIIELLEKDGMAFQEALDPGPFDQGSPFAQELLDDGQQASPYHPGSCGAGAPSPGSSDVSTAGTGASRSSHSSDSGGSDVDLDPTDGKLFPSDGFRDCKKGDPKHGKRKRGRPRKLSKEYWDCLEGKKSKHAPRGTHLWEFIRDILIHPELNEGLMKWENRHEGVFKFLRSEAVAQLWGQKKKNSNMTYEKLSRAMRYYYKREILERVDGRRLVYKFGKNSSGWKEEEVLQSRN
Method in brief: as §1

ETV1 = ETV1 (Homo sapiens, UniProt P50549 1-477)
Method in brief: as §1

ERF = biological target: T9, ERF (Homo sapiens, UniProt P50548 1-548)
T9 sequence: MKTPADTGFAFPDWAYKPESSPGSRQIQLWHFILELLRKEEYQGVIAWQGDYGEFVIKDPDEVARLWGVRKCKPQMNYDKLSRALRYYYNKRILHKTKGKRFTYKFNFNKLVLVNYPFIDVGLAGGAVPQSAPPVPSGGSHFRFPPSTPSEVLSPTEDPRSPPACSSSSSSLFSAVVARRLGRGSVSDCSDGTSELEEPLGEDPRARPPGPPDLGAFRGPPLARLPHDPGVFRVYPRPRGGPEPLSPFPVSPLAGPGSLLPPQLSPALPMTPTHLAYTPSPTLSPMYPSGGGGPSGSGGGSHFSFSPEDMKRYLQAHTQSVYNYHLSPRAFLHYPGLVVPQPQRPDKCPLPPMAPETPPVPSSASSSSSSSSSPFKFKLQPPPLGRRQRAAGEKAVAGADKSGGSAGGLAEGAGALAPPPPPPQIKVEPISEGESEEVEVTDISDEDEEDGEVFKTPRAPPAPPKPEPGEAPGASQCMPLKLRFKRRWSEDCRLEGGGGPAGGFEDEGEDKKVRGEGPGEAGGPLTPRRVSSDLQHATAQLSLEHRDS
Method in brief: as §1

ETV3L = biological target: T10, ETV3L (Homo sapiens, UniProt Q6ZN32 1-361)
T10 sequence: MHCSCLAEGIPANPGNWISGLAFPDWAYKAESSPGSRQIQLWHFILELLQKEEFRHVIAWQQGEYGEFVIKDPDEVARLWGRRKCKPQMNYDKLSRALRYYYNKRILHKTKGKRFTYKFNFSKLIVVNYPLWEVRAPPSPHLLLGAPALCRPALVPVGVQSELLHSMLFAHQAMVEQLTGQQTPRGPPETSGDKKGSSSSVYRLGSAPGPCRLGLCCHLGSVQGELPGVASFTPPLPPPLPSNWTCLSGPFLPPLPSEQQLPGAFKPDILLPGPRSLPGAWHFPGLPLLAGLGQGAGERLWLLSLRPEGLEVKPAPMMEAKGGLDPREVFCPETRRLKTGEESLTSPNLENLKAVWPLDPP
Method in brief: as §1

ETS2 = biological target: T11, ETS2 (Homo sapiens, UniProt P15036 1-469)
T11 sequence: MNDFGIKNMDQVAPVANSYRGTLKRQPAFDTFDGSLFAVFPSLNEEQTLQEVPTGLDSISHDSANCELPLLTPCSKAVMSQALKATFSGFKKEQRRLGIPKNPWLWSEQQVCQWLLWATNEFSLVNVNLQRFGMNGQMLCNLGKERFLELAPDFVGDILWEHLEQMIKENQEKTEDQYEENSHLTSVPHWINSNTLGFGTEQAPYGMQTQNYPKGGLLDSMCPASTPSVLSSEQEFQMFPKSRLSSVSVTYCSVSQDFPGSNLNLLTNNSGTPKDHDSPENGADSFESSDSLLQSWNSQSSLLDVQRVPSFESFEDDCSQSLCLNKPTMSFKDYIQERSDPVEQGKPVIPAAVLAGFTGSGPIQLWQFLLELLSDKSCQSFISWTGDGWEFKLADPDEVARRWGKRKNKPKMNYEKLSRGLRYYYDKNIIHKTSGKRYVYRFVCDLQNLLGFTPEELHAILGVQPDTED
Method in brief: as §1

ETV7 = biological target: T12, ETV7 (Homo sapiens, UniProt Q9Y603 1-341)
T12 sequence: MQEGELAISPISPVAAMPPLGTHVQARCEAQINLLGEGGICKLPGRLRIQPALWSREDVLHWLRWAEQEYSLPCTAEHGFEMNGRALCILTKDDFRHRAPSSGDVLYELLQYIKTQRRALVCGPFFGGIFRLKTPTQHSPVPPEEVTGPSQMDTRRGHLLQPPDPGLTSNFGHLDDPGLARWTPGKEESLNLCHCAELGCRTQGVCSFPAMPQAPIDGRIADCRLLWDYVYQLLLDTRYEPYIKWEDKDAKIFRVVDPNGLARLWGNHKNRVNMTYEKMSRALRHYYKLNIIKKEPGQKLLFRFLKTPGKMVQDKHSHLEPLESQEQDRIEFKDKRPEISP
Method in brief: as §1

ETV3 = biological target: T13, ETV3 (Homo sapiens, UniProt P41162-2 1-143)
T13 sequence: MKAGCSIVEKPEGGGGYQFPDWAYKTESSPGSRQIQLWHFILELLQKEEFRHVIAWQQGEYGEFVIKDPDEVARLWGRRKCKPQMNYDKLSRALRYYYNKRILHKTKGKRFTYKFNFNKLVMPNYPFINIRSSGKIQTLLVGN
Method in brief: as §1

ETV6 = ETV6 (Homo sapiens, UniProt P41212 1-452)
Method in brief: as §1

Chain of SPIB (Q01892 whole entry): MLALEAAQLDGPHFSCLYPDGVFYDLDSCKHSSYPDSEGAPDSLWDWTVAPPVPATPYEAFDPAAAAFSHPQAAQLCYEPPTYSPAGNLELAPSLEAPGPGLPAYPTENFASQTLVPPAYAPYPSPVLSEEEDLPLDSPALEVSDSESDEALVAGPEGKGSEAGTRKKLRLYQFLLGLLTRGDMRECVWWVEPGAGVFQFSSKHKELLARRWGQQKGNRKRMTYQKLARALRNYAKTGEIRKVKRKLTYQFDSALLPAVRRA
Chain of ETV5 (P41161 whole entry): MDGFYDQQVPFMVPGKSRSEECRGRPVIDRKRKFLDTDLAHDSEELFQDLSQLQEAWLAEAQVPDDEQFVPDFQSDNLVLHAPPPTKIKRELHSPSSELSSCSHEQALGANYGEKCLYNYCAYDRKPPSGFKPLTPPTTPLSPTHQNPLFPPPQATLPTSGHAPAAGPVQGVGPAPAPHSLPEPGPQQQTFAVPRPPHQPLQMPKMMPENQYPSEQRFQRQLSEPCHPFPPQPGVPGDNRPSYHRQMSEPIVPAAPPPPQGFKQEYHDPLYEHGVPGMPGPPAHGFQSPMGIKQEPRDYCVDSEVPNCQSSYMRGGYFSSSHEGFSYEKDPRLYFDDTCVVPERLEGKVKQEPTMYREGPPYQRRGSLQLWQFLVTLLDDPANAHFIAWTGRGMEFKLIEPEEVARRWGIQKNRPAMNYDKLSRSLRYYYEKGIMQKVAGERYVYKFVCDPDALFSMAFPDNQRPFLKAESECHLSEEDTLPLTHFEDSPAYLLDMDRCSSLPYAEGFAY
Chain of ELF4 (Q99607 whole entry): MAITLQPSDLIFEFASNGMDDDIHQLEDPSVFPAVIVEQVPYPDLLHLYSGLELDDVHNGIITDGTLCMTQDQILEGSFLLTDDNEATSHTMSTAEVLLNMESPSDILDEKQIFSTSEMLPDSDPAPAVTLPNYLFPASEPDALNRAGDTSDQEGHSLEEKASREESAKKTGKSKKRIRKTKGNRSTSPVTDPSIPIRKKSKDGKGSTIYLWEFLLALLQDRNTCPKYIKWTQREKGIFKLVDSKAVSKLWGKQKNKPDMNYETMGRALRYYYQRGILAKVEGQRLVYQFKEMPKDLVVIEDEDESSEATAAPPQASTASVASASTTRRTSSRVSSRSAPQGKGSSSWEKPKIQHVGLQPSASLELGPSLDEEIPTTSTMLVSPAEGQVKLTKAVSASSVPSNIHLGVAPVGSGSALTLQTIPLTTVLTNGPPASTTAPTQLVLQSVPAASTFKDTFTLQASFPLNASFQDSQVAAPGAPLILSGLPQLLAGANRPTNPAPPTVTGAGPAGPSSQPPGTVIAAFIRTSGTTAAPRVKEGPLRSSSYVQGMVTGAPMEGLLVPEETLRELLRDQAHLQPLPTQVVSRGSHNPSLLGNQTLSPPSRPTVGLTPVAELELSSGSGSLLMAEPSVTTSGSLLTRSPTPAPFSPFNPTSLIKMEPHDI
Chain of ETV6 (P41212 whole entry): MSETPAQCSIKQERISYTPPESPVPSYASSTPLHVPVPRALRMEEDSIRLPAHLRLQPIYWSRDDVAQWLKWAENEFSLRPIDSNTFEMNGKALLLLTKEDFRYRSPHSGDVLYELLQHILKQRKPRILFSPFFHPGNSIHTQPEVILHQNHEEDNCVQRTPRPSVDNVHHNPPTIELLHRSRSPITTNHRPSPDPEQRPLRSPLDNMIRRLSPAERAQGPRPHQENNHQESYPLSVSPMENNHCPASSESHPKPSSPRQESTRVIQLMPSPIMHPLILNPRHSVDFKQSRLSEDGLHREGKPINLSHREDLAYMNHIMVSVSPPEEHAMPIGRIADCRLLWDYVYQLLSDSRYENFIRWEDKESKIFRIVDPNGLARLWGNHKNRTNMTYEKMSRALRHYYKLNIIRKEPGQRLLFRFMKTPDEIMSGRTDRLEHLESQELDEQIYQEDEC
Chain of ETV1 (P50549 whole entry): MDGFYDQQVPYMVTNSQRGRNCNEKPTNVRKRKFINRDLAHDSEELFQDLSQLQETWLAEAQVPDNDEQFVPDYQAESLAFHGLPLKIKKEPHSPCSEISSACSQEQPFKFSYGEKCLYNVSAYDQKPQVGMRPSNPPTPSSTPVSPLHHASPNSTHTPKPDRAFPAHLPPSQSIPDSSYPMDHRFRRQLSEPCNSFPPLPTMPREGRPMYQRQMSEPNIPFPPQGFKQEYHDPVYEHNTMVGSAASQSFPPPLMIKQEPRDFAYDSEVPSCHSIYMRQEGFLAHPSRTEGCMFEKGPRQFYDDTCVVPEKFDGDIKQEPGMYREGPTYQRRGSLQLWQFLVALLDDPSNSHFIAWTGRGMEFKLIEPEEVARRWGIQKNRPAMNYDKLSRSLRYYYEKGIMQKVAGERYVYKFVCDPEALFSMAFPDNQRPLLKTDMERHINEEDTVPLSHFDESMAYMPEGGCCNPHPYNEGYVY
Chain of ELF1 (P32519 whole entry): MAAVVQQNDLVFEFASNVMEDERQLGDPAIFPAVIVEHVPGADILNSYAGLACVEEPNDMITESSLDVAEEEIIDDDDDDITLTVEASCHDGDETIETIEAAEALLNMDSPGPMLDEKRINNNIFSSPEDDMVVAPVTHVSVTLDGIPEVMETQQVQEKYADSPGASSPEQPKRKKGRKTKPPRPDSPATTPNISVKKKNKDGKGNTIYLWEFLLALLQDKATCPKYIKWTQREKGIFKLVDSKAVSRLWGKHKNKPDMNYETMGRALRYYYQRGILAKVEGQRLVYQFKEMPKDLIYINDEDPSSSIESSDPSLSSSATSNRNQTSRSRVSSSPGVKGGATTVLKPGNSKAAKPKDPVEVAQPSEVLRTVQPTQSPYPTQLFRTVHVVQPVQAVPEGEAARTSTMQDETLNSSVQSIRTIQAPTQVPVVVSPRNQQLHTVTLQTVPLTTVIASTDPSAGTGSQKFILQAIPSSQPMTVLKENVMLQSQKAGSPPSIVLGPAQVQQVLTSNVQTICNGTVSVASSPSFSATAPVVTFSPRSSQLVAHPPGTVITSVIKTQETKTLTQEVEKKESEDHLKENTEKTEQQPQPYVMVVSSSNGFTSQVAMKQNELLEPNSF

## TCATAC
FLI1
  binding signal: 1.08 fold enrichment (6-mer frequency, TF over GST control)
ELK1
  binding signal: 1.1 fold enrichment (6-mer frequency, TF over GST control)
GABPA
  binding signal: 1.09 fold enrichment (6-mer frequency, TF over GST control)
ERG
  binding signal: 1.14 fold enrichment (6-mer frequency, TF over GST control)
ELF1
  binding signal: 1.15 fold enrichment (6-mer frequency, TF over GST control)
EHF
  binding signal: 1.02 fold enrichment (6-mer frequency, TF over GST control)
SPI1
  binding signal: 1.13 fold enrichment (6-mer frequency, TF over GST control)
SPIB
  binding signal: 1.16 fold enrichment (6-mer frequency, TF over GST control)
FEV
  binding signal: 1.07 fold enrichment (6-mer frequency, TF over GST control)
ETV5
  binding signal: 1.02 fold enrichment (6-mer frequency, TF over GST control)
ELF4
  binding signal: 1.07 fold enrichment (6-mer frequency, TF over GST control)
ETV2
  binding signal: 1.15 fold enrichment (6-mer frequency, TF over GST control)
ELF3
  binding signal: 1.08 fold enrichment (6-mer frequency, TF over GST control)
ETV1
  binding signal: 1.14 fold enrichment (6-mer frequency, TF over GST control)
ERF
  binding signal: 1.2 fold enrichment (6-mer frequency, TF over GST control)
ETV3L
  binding signal: 1.13 fold enrichment (6-mer frequency, TF over GST control)
ETS2
  binding signal: 1.06 fold enrichment (6-mer frequency, TF over GST control)
ETV7
  binding signal: 1.09 fold enrichment (6-mer frequency, TF over GST control)
ETV3
  binding signal: 1.01 fold enrichment (6-mer frequency, TF over GST control)
ETV6
  binding signal: 1.01 fold enrichment (6-mer frequency, TF over GST control)
